# In paper PMC12670160, “A drug-repurposing screen of FDA- and EMA-approved drugs identifies two NF-κB inhibitors active against eumycetoma” (Journal of Antimicrobial Chemotherapy, 2025):
# Structures can show the parent of a compound that is named as a salt. Where two headings read alike, the source gives them in different places. The whole screen tested about 5,300 compounds, of which about 130 (2.5%) showed an effect of 50% or more. The sample as a whole holds a higher share of strong results than the screen did.
# Test system: M. mycetomatis strain mm55
# Settings: primary screen, metabolic activity vs growth control, 96 h, 2 µM, inhibitor
# [1] = Madurella mycetomatis metabolic activity at 2µM (%)
Structure (SMILES),% viability [%],% viability [1] [%]
"Cc1ccc(Cl)c(OCC(O)CNC(C)C)c1 (stereo not drawn) [ONC0003711, 12chloro5methylphenoxy3isopropylamino2propanol]",103,–
"CSCC[C@H](N)C(=O)O [ONC0005517, lmethionine]",–,102.8
"O=C(Nc1c[nH]nc1-c1nc2cc(CN3CCOCC3)ccc2[nH]1)NC1CC1 [ONC0004692, at9283]",87.23,–
"O=C1CCCCCCCCCCCCCCO1 [ONC0002133, oxacyclohexadecan2one]",71.7,–
"C=CC1=C(C)c2cc3[nH]c(cc4nc(cc5[nH]c(cc1n2)c(C)c5CCC(=O)O)C(CCC(=O)OC)=C4C)[C@@]1(C)C3=CC=C(C(=O)OC)[C@H]1C(=O)OC [ONC0001491, verteporfin]",55.47,–
"CC(C)(C)c1cc(/C=C(\C#N)C(N)=S)cc(C(C)(C)C)c1O [ONC0005258, tyrphostin ag 879 ag 879]",127.6,–
"C[C@H](O[C@H]1OCCN(Cc2n[nH]c(=O)[nH]2)[C@H]1c1ccc(F)cc1)c1cc(C(F)(F)F)cc(C(F)(F)F)c1 [ONC0004612, aprepitant mk0869]",34.22,–
"COc1ccc(-c2cnc3c(-c4cccc5ncccc45)cnn3c2)cc1 [ONC0002277, chr6494]",–,84.04
"N[C@@H](CC(=O)NO)C(=O)O [ONC0005577, lasparaginenhydroxy]",46.79,–
"CCCC[C@H](NC(=O)[C@@H]1[C@@H]2[C@H](CN1C(=O)[C@@H](NC(=O)NC1(CS(=O)(=O)C(C)(C)C)CCCCC1)C(C)(C)C)C2(C)C)C(=O)C(=O)NC1CC1 [ONC0000734, narlaprevir]",68.03,–
"NC(Cc1ccc(O)cc1)C(=O)O (stereo not drawn) [ONC0003385, dltyrosine]",63.01,–
"CN1CCN2c3c(cccc31)[C@@H]1CN(CCCC(=O)c3ccc(F)cc3)CC[C@@H]12 [ONC0001244, lumateperone tosylate]",56.09,–
"N=C(N)c1ccc(OCCCCCOc2ccc(C(=N)N)cc2)cc1 [ONC0003359, pentamidine isethionate]",71.33,–
C[C@@H](c1nc(-c2ccc(C#N)cc2)cs1)[C@](O)(Cn1cncn1)c1ccc(F)cc1F [Ravuconazole],0.9972,–
CC(C)(C)c1ccc(S(=O)(=O)/C=C/C#N)cc1 [bay117085],1.843,–
"Nc1ccc(C(=O)Oc2ccccc2)c(O)c1 [ONC0003304, phenyl aminosalicylate]",56.4,–
"CC/C(=C(\c1ccccc1)c1ccc(OCCN(C)C)cc1)c1ccccc1 [ONC0000595, tamoxifen citrate]",106.5,–
"CN1C(=O)N[C@H](Cc2c[nH]c3c(Cl)cccc23)C1=O [ONC0000938, necrostatin 2]",58.02,–

Structure (SMILES),% viability [%],% viability [1] [%]
Clc1ccc(COC(Cn2ccnc2)c2ccc(Cl)cc2Cl)c(Cl)c1 (stereo not drawn) [Miconazole nitrate],2.05,–
"CCCCCCCCCCCCCCOC(=O)c1cccnc1 [ONC0003671, tetradecyl nicotinate]",79.3,–
"[H]/N=C(/N)c1ccc(NCc2nc3cc(C(=O)N(CCC(=O)O)c4ccccn4)ccc3n2C)cc1 [ONC0004940, bibr 953 dabigatran etexilate pradaxa]",81.22,–
"CC(C)NCC(O)c1ccc(N)c(C#N)c1 (stereo not drawn) [ONC0003014, cimaterol]",76.31,–
"O=C(O)c1ccccn1 [ONC0003765, picolinicacid]",105.8,–
"CCCCCCCNS(=O)(=O)c1cccc2c(Cl)cccc12 [ONC0003431, sc10]",68.77,–
"Cc1cc(CCC[C@H](CC(=O)NO)C(=O)N[C@H](C(=O)N[C@H](C)c2ccccc2)C(C)(C)C)ccc1-c1ccccc1 [ONC0002525, uk356618]",62.33,–
N#C/C(=C1/SC[C@@H](c2ccc(Cl)cc2Cl)S1)n1ccnc1 [Luliconazole],0.7126,–
"C[C@@]1(c2nc3c(C(N)=O)cccc3[nH]2)CCCN1 [ONC0004676, abt888 veliparib]",121,–
"C/C=C/C1=C(C(=O)O)N2C(=O)[C@@H](NC(=O)[C@H](N)c3ccc(O)cc3)[C@H]2SC1 [ONC0004213, cefprozil]",75.17,–
"C=C[C@H]1C[N@@]2CC[C@H]1C[C@H]2[C@H](O)c1ccnc2ccc(OC)cc12 [ONC0003402, quinine]",78.04,–
"CS(=O)(=O)c1ccc(-c2cn3ccccc3n2)cc1 [ONC0002352, zolimidine]",42.05,–
"CC(=O)O[C@@H]1CC[C@@]2(C)C(CC[C@]3(C)C2C(=O)C=C2[C@@H]4[C@@H](C)[C@H](C)CC[C@]4(C)CC[C@]23C)[C@@]1(C)C(=O)O (stereo partly drawn) [ONC0003387, acetyl11ketobetaboswellicacid]",70.79,–
"CCNCCS(=O)(=O)NC[C@@]1(c2ccccc2)SC(NC(=O)C(C)(C)C)=NN1C(=O)C(C)(C)C [ONC0000804, litronesib]",77.28,–
"COC(=O)CC1CC(c2ccc(O)cc2)=NO1 (stereo not drawn) [ONC0001839, iso1]",78.97,–
"COc1cc(-n2c(S)nc3ccccc3c2=O)c(Cl)cc1Cl [ONC0004315, mdivi1]",127.2,–
"C[C@]12C=CC(=O)C=C1CCC1C2[C@@H](O)C[C@@]2(C)C1CC[C@]2(O)C(=O)CO (stereo partly drawn) [ONC0005351, prednisolone]",112.6,–
"N[C@H](Cc1cc(I)c(Oc2ccc(O)c(I)c2)c(I)c1)C(=O)O [ONC0003830, liothyronine]",90.31,–
